# ERa coact inh – ERα–SRC-1 coactivator interaction inhibitors, primary screen, biochemical, TR-FRET, ERα LBD, estradiol-bound; AID 629, 2007; Estrogen receptor (Homo sapiens), P03372; inhibition, % at 25.6 µM; TR-FRET ER-alpha LBD / SRC-1 peptide; 86,000 compounds, 1.7% hits; in the data active = inhibition above about 50%;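 also: 0% = receptor plus peptide control and 100% = peptide only without receptor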
# HePTP inhibitor – inhibitors of human HePTP phosphatase, primary screen, biochemical, absorbance, leukemia target. recombinant HePTP phosphatase activity, OD absorbance. inhibition, % at 20 µM. 110,000 compounds, 0.64% hits; in the data active = inhibition above about 50%;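 also: plate controls were vehicle for no effect and reference inhibitor for full effect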
# Smad3 FoxH1 inh – Smad3/FoxH1 peptide binding inhibitors, primary screen, biochemical, TR-FRET; Mothers against decapentaplegic homolog 3 (Homo sapiens), P84022; TR-FRET Smad3/Dy647-FoxH1 peptide binding, europium anti-His; inhibition, % at 25 µM; 88,000 compounds, 0.29% hits; AID 630, 2007;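 active = compounds that reduce the energy-transfer binding signal between the protein and its labelled peptide by more than half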;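 also: 0% = Smad3 plus labelled peptide maximal FRET and 100% = peptide-only background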
# ERb SRC1 inh – inhibitors of ERβ-SRC1 coactivator interaction, primary screen, biochemical, TR-FRET, ERβ LBD, SRC-1 peptide; Estrogen receptor beta (Homo sapiens), Q92731; TR-FRET ER-beta LBD / SRC1-Cy5 peptide binding; receptor agonist-loaded with 1 µM estradiol; inhibition, % at 25.6 µM; 86,000 compounds, 1.3% hits; AID 633, 2007;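 active = compounds whose percent inhibition of the receptor-coactivator binding signal exceeds about 50% in the single-dose screen, limit read from the data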;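 also: 0% = receptor plus peptide wells without compound and 100% = peptide-only wells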
# Target sequence (Q92731 whole entry, looked up, the tested form may be a part): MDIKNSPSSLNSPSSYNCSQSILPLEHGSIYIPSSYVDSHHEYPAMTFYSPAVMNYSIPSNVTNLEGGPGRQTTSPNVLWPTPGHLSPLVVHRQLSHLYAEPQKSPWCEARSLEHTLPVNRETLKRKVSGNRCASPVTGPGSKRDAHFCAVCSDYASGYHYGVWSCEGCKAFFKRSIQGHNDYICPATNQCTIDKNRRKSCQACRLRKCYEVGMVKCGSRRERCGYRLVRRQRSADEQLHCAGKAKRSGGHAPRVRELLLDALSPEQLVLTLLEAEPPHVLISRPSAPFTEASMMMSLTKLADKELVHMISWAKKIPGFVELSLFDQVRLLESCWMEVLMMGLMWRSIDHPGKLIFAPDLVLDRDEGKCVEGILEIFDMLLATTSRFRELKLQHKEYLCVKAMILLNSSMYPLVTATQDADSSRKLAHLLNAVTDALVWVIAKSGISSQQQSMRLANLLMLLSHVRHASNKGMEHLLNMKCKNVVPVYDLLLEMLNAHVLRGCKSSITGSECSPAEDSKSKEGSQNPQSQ
# ERa coact pot – enhancers of ERα–SRC-1 coactivator binding, primary screen, biochemical, TR-FRET, ERα LBD, low estradiol. 86,000 compounds, 1.3% hits. Estrogen receptor (Homo sapiens), P03372. TR-FRET ERalpha-LBD/SRC-Cy5 coactivator binding, 2 h; 100 = basal binding, no effect. coactivator binding (% of control), % at 25.6 µM; in the data active = activity above about 200%;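 also: binding measured in presence of low estradiol as agonist stimulus; 0% = peptide alone without receptor and 100% = receptor with peptide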
# Calb biofilm kill – clotrimazole potentiators killing Candida biofilms, primary screen, with clotrimazole, Alamar Blue. 85,000 compounds, 0.14% hits. inhibition, % at 6 µM. C. albicans biofilm + clotrimazole;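 active = inhibition above 20%; inactive = inhibition below 20%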;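 also: preformed 24 hr biofilms exposed to compound for 48 hr; 0% = biofilm without compound and 100% = blank killed by clotrimazole plus chlorhexidine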
# * marks the source's active call; other numbers are inactive results; / = no result shown; ! = a repeat was not active; [ ] = remark or other dose. In the library only some 2.9% were active in any assay of this set; here they are far more common.
SMILES,ERa coact inh,HePTP inhibitor,Smad3 FoxH1 inh,ERb SRC1 inh,ERa coact pot,Calb biofilm kill
COc1ccc(/C=C/C(O)=C2/C(=O)N(C)C3(C)CC2c2ccccc2O3)cc1 (stereo not drawn),62.9*,3.8,13.6,26.7,94.7,1.8
CCSCCOC(=O)C1=C(C)NC(=O)NC1c1cc(OC)c(OC)c(OC)c1 (stereo not drawn),/,-21.5,/,/,/,/
COc1cccc2[nH]c3c(N4CCC(C)CC4)ncnc3c12,37.4,-10.7,3.3,50.3*[fluorescence artefact?],60.9,8.6
CSc1nnc(Cc2cc(=O)[nH]c(=O)[nH]2)n1-c1cc(C)ccc1C,9.3,6.8,-6.3,0.6,94.4,-3.3
Brc1ccc(OCCCCCn2ccnc2)cc1,/,-22.1,/,/,/,/
c1ccc(CNc2nc(-c3ccccc3)cc(-c3ccccc3)n2)cc1,/,8.4,/,/,/,/
CCOc1cc(N2CCOCC2)c(OCC)cc1NC(=O)COC(=O)c1cc(C)oc1C,14.6,4.0,4.0,16.7,114.6,-2.8
COc1ccc(OC)c(/C=N/N2CCN(Cc3ccc(Cl)cc3)CC2)c1,/,-13.3,/,/,/,/
CCOc1ccccc1NC(=O)C1C2C3CCC(C3)C12 (stereo not drawn),/,10.8,/,/,/,/
N=c1c(C(=O)NCc2ccco2)cc2c(=O)n3ccccc3nc2n1CCc1ccccc1,80.6*[fluorescence artefact?],10.9,-5.2,50.4*,47.7,2.7
COc1ccc(N/C(N)=N/c2nc(CSc3ccc(C)cc3)cc(=O)[nH]2)cc1,-7.2,7.0,-5.9,-7.8,120.7,8.1
C/C=C(/C(=C/C)c1ccc(O)cc1)c1ccc(O)cc1,9.7,8.7,2.6,15.1,740.6*,4.3
O=C(O)c1ccc(SC(C(=O)O)c2ccccc2)cc1 (stereo not drawn),/,0.4,/,/,/,/
Cc1ccc(C(=O)Nc2ccccc2C(=O)N2CCC(Cc3ccccc3)CC2)cc1,/,3.9,/,/,/,/
Cc1noc(C)c1COC(=O)c1cc2c3ccccc3n(C)c2s1,-80.3,7.2,6.4,-49.4,751.4*,4.4
COc1ccc(-c2cc(-c3cccs3)c(C#N)c(SCC(=O)NCc3ccco3)n2)cc1,53.7*,-1.4,-8.5,39.1,177.1,2.3
O=C(c1ccc2c(c1)OCO2)N1CCN(c2ccc(Cl)cc2)CC1,-2.9,102.1*!,2.5,35.4,98.7,-0.9
Cc1ccc2nc(N3CCN(C)CC3)c(C#N)cc2c1,0.3,5.9,3.3,-10.3,98.4,1.6
COc1ccc(N=C2NC(=O)S/C2=C\c2ccc(N(C)C)cc2)cc1,53.5*,/,-0.5,51.9*,37.0,0.4
O=C1OC(c2ccc(Br)cc2)=C/C1=C/c1ccc(-c2ccccc2[N+](=O)[O-])o1,/,4.6,/,/,/,/
Fc1ccc(Cc2nnc(-c3cccs3)o2)cc1,-11.5,-6.0,-0.2,-2.5,124.7,24.1*
NS(=O)(=O)c1cccc(S(=O)(=O)c2cccc(S(N)(=O)=O)c2)c1,/,-3.2,/,/,/,/
O=C(COC(=O)C(O)c1ccccc1)c1ccc2c(c1)OCCO2 (stereo not drawn),-17.7,-10.6,7.5,4.0,421.0*,4.7
CCC(C)NC(=O)c1ccc(CN2CCN(c3ccccc3)CC2)cc1 (stereo not drawn),/,4.3,/,/,/,/
CC(C)=C1C2CCC1C(C(=O)Nc1ccc(C)c(Cl)c1)C2C(=O)O (stereo not drawn),/,3.8,/,/,/,/
SMILES,ERa coact inh,HePTP inhibitor,Smad3 FoxH1 inh,ERb SRC1 inh,ERa coact pot,Calb biofilm kill
Cc1ccc(C)c(C(=O)Nc2c(C(N)=O)oc3ccccc23)c1,-1.4,1.3,11.1,90.2*[fluorescence artefact?],111.2,5.4
COc1ccc(CCNC(=O)C(=O)Nc2ccc(F)cc2)cc1OC,/,9.5,/,/,/,/
COC(=O)C1=C(O)/C(=C\c2ccc(CNC(=O)C(=O)Nc3ccc(C)c(C)c3)o2)N=C1C,73.8*,/,0.2,41.4,42.0,5.4
CCOC(=O)c1[nH]c(C)c(C(=O)N2CCOCC2)c1C,-2.0,4.5,-7.0,-1.5,111.5,-0.3
Cc1sc2ncnc(SCC#N)c2c1C,75.5*[fluorescence artefact?],4.9,4.0,48.2,97.1,7.4
COCCn1cnc2c(c1=O)c1nc3ccccc3nc1n2/N=C/c1cccc(OC)c1OC,9.7,6.7,-5.4,0.3,93.2,7.6

# Screening results (PubChem)
